Measured values: PubChem BioAssay (NCATS)
Where “and” joins values, the source holds several entries; their conditions need not be identical. Equal values may be shown once. Results filed as inconclusive are left out. A structure can be active in one record and inactive in another. Calls of active or inactive are those of the source. Unless noted, calls come from the whole dose curve; as a rule, active = well fitted curve in the direction sought with a large enough effect; inconclusive = small, poorly fitted or top-dose-only effect, or another doubt; inactive = no such curve, though single readings can be large; an effect the other way counts as inactive or inconclusive.

Assays:
[1] = qHTS for Inhibitors of Plasmodium falciparum (DD2) proliferation (AID 504314);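 note: parasite DNA measured by SYBR Green fluorescence after red cell lysis; plate controls were DMSO vehicle for no effect and artemisinin wells for full effect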
How it was run: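 Infected RBCs, 0.3% parasitemia, 2.5% Hct; compound 72 h, 37C/5% CO2; lyse + SYBR Green I, RT overnight, dark; read ex485/em535; normalize to DMSO and artemisinin 0.29 uM.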

[2] = qHTS for Inhibitors of Plasmodium falciparum (GB4) proliferation (AID 504315);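 note: 0% = DMSO vehicle and -100% = 0.29 µM artemisinin control; nearly all actives have a fitted effect of over 50% in size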
How it was run: (§1)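 Erythrocytes infected with P. falciparum line (0.3% parasitemia, 2.5% hematocrit final) incubated with compounds 72 h at 37 °C, 5% CO2; SYBR Green lysis buffer added, fluorescence read next day. Normalized to 0.29 uM artemisinin and DMSO.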

[3] = qHTS for Inhibitors of Plasmodium falciparum (7G8) proliferation (AID 504316); note: nearly all actives have a fitted effect of over 65% in size; note: potency is the fitted concentration of half-maximal effect;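 for activity change, negative = inhibition: series mostly up to about 6.7 µM; 0% = DMSO vehicle and -100% = 0.29 µM artemisinin full kill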
How it was run: as §1

[4] = qHTS for Inhibitors of Plasmodium falciparum (CP250) proliferation (AID 504320);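 note: plate controls were DMSO vehicle for no effect and 0.29 µM artemisinin control for full effect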
How it was run: as §1

[5] = target: Atrial natriuretic peptide receptor 1 (Homo sapiens) (UniProt P16066); assay: Natriuretic polypeptide receptor (hNpr1) antagonism - Pilot CMLD screen (AID 1347052; calls by dose curve;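 note: cGMP level read as GloSensor luciferase luminescence after agonist stimulation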; note: potency is the fitted concentration of half-maximal effect;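 for activity change, negative = inhibition: HEK293 cells with hNpr1 stimulated by hNppA peptide at 0.1 nM; series mostly up to about 9.2 µM; % is set by controls: 0 for no effect and ±100 for the full control effect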)
Sequence of Atrial natriuretic peptide receptor 1 (Homo sapiens) (P16066 whole entry, looked up): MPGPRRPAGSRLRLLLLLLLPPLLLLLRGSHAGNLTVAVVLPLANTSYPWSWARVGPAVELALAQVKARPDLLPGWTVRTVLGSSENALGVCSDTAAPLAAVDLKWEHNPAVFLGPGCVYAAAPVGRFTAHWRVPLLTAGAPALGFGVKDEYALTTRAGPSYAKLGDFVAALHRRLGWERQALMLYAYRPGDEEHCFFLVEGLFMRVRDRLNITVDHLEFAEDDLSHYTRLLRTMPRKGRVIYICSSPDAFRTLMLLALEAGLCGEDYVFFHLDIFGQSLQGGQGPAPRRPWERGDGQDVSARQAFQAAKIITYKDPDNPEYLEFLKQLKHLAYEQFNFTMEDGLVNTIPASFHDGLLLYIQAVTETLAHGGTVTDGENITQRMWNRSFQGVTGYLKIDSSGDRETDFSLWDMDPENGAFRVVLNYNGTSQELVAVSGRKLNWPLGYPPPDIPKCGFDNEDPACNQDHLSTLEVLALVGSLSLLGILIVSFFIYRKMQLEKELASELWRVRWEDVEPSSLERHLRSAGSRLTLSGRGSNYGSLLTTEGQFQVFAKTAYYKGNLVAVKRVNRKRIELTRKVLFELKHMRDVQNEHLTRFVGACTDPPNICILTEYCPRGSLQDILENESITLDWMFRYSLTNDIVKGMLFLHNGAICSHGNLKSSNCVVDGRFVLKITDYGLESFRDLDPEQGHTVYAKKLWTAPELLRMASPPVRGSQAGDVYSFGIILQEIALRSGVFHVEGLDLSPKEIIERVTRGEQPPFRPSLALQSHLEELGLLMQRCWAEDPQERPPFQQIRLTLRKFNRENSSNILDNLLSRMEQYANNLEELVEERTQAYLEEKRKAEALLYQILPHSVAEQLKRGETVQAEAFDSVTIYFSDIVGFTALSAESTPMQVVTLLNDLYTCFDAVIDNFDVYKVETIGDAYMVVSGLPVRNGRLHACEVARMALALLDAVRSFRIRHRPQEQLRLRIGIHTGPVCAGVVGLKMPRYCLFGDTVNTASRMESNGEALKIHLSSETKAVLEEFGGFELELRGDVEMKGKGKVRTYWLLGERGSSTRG

[6] = target: Cytochrome P450 3A4 (Homo sapiens) (UniProt P08684); assay: qHTS Assay for Activators of Cytochrome P450 3A4 (AID 885); note: nearly all actives have a fitted effect of over 65% in size
Sequence of Cytochrome P450 3A4 (Homo sapiens) (P08684 whole entry, looked up): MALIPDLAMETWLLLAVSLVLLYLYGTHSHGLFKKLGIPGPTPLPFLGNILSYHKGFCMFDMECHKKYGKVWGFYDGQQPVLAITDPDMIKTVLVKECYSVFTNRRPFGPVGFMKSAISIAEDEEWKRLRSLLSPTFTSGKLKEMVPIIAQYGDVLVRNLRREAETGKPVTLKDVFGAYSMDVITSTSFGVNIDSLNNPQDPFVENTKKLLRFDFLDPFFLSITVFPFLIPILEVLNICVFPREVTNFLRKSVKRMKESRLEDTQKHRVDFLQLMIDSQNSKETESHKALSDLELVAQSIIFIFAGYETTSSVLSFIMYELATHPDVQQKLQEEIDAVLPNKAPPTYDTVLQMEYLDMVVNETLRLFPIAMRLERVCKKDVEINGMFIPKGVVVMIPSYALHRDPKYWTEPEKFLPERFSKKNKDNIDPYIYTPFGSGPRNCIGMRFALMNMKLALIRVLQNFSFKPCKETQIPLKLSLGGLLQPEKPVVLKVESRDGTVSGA
How it was run: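 Signal was normalized against complete inhibition by 57 uM ketoconazole. The reaction used 20nM CYP3A4 with 25uM Luciferin-PPXE, 10-min compound preincubation and a 60-min NADPH-supported step at RT.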

[7] = target: Cytochrome P450 2D6 (Homo sapiens) (UniProt P10635); assay: qHTS Assay for Inhibitors and Substrates of Cytochrome P450 2D6 (AID 891); note: nearly all actives have a fitted effect of over 60% in size; note: potency is the fitted concentration of half-maximal effect;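 for activity change, negative = inhibition: luciferin methyl ether substrate demethylated by CYP2D6 with NADPH regeneration; % is set by controls: 0 for no effect and ±100 for the full control effect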
Sequence of Cytochrome P450 2D6 (Homo sapiens) (P10635 whole entry, looked up): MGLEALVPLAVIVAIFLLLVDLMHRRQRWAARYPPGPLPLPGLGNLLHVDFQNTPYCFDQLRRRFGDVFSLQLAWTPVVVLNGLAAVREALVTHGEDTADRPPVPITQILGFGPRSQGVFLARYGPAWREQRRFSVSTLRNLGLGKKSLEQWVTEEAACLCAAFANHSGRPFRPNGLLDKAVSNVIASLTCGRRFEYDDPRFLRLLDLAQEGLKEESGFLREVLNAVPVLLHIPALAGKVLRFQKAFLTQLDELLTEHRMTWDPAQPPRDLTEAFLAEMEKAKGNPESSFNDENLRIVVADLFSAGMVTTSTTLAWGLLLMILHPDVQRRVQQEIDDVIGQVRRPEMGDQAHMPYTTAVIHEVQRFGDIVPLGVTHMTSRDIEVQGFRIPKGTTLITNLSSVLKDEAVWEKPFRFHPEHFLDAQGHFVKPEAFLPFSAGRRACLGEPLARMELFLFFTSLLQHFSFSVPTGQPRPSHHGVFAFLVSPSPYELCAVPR
How it was run: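 Human CYP2D6 (5 nM) with 30 uM Luciferin-ME EGE (at Km) in 100 mM KPO4, compound preincubated 10 min, then NADPH regeneration system for 60 min at room temperature. Luciferin read by luminescence; normalized to 1.43 uM quinidine.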

[8] = target: Cytochrome P450 2C19 (Homo sapiens) (UniProt P33261); assay: qHTS Assay for Inhibitors and Substrates of Cytochrome P450 2C19 (AID 899); note: nearly all actives have a fitted effect of over 60% in size; note: potency is the fitted concentration of half-maximal effect; for activity, negative = inhibition: % is set by controls: 0 for no effect and ±100 for the full control effect
Sequence of Cytochrome P450 2C19 (Homo sapiens) (P33261 whole entry, looked up): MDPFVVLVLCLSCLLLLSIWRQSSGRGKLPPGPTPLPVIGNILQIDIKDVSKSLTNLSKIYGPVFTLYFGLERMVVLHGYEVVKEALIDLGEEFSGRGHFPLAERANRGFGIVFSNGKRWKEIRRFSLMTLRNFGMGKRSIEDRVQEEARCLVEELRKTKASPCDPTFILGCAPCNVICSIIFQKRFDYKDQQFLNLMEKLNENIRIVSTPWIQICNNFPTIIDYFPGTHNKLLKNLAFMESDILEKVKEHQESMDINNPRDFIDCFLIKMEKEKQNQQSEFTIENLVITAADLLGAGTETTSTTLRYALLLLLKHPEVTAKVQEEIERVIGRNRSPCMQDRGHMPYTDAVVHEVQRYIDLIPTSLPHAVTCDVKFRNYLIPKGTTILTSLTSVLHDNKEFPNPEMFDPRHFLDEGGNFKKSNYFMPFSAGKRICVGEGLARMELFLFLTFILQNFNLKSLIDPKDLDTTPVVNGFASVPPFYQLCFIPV
How it was run: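 NADPH-dependent conversion of Luciferin-H EGE (10uM, at KM) by 5nM enzyme in 50mM KPO4, 60 min at 37C following 10 min compound preincubation. Stopped with luciferin detection buffer; luminescence read after 20 min.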

[9] = qHTS for Inhibitors of Plasmodium falciparum (HB3) proliferation (AID 504318); note: nearly all actives have a fitted effect of over 60% in size; note: potency is the fitted concentration of half-maximal effect;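 for activity change, negative = inhibition: 0% = DMSO vehicle and -100% = artemisinin control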
How it was run: as §1

[10] = target: Cytochrome P450 2C9 (Homo sapiens) (UniProt P11712); assay: qHTS Assay for Inhibitors and Substrates of Cytochrome P450 2C9 (AID 883); note: % is set by controls: 0 for no effect and ±100 for the full control effect; nearly all actives have a fitted effect of over 60% in size
Sequence of Cytochrome P450 2C9 (Homo sapiens) (P11712 whole entry, looked up): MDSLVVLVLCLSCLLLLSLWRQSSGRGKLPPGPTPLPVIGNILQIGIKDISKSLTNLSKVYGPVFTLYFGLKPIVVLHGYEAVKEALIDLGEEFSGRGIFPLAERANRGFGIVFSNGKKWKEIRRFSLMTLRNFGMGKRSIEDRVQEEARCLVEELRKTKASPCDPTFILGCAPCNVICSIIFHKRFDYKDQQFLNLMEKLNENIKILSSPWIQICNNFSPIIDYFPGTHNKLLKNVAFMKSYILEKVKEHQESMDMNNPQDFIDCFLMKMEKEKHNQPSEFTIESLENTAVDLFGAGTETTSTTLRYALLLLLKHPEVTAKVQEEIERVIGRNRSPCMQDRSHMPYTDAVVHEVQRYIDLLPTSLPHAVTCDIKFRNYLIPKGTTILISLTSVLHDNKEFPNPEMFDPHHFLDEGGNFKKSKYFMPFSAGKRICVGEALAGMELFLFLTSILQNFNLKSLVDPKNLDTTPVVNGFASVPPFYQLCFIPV
How it was run: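 A luminogenic readout tracked human CYP2C9 (10nM) converting deoxyluciferin (100uM, at KM) in 25mM KPO4 during 60 min at 37C with regenerated NADPH. Values normalized to 57uM sulphaphenazole as complete inhibition.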

[11] = qHTS Assay for Identification of Small Molecule Agonists for Hypoxia Response Element Signaling Pathway (AID 914; active = well fitted activation curve with a large enough effect in the signal ratio, with a control signal flat, not every such curve was filed as active; the % refers to the signal ratio; note: % of control where 0% means no effect); settings: ME-180 (cervical carcinoma) HRE-bla reporter, beta-lactamase ratio, CoCl2, 17 h; stronger effect = higher value
How it was run: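 HRE-bla ME-180 assay for agonist-like enhancement of an EC50 CoCl2 stimulus: 17 h at 37 degrees Celsius, CCF4 for 2.5 h, ratiometric 460/530 nm signal converted to %Activity and fitted to AC50.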

[12] = target: Cytochrome P450 3A4 (Homo sapiens) (UniProt P08684); assay: qHTS Assay for Inhibitors and Substrates of Cytochrome P450 3A4 (AID 884); note: series mostly up to about 57 µM; % is set by controls: 0 for no effect and ±100 for the full control effect; nearly all actives have a fitted effect of over 50% in size
How it was run: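 20 nM human CYP3A4 with 25 uM Luciferin-PPXE (at KM) in 200 mM KPO4, preincubated 10 min with compound; NADPH regeneration started a 60 min RT reaction. Luciferin detected by luminescence, normalized to 57 uM ketoconazole as full inhibition.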

CC(=O)OC[C@H]1O[C@H](C#CCCCc2ccccc2)C=C[C@H]1OC(C)=O
inactive: Potency [1] | Potency [2] | Potency [3] | Potency [4] | Potency [5]

COC(=O)C1=C(C)N(Cc2ccccc2)C(=O)NC1c1cccc(F)c1 (configuration not stated)
inactive: Potency [1] | Potency [2] | Potency [3] | Potency [4] | Potency [5]

CCCCCCCC1=CC2=CC(=O)C(C)(OC(C)=O)C(=O)C2=CN1CCc1ccccc1 (configuration not stated)
inactive: activity change, positive = activation [6] -45.9% [at 11.4 µM] | activity, negative = inhibition [8] 78.5% [at 11.4 µM] | Potency [1] | Potency [2] | Potency [3] | Potency [9] | Potency [4] | Potency [5]
active: Potency [7] 3.16 µM

C=C(CC(=O)OC)C[C@]1(CC(=O)OC)CC2(CC=C(C)C)C(=O)C(C(=O)c3ccccc3)=C(OC(=O)c3ccc(Br)cc3)C(CC=C(C)C)(C1)C2=O (some centres not stated)
inactive: activity change, negative = inhibition [10] 7.13% [at 11.4 µM] | activity change, positive = activation [6] -37.5% [at 11.4 µM] | activity, negative = inhibition [8] 79.8% [at 11.4 µM] | Potency [1] | Potency [2] | Potency [3] | Potency [9] | Potency [4] | Potency [5]

C[C@@H]1C=CCCO[C@]12C(=O)N(Cc1ccc(Br)cc1)c1ccccc12
inactive: Potency [1] | Potency [2] | Potency [3] | Potency [4] | Potency [5]

CCCCCCCC1=Cc2ccccc2C(CC(C)=O)N1C(=O)OC (configuration not stated)
1.69 µM (active) and inactive: Potency [3]
inactive: activity change, positive = activation [6] -59.5% [at 11.4 µM] | Potency [1] | Potency [2] | Potency [5]
active: Potency [8] 2.51 µM | Potency [9] 1.69 µM

CCCCC1=CC2=C(c3ccco3)C(=O)C(C)(OC(=O)c3ccc(OC)cc3)C(=O)C2=CN1Cc1ccc(OC)cc1 (configuration not stated)
inactive: activity, negative = inhibition [1] 1.26% [at 1.12 µM] | Potency [2] | Potency [3] | Potency [4] | Potency [5]

C[C@@H]1CC[C@H]2C(=O)NC[C@@H](O)CN2[C@@H]1c1ccc(Br)cc1
active: Potency [8] 2 µM
inactive: activity change, positive = activation [6] -42.5% [at 11.4 µM] | activation [11] -3.48% | Potency [1] | Potency [2] | Potency [3] | Potency [9] | Potency [5]

CCCC[C@@H]1CN2[C@H](c3ccc(Br)cc3)[C@H](C)CC[C@H]2C(=O)O1
active: Potency [8] 3.98 µM | Potency [5] 944 nM
inactive: activity change, positive = activation [6] -42.5% [at 11.4 µM] | Potency [1] | Potency [2] | Potency [3] | Potency [9] | Potency [4]

C=CCC1(c2ccccc2)Oc2ccccc2-c2nc3cc(Cl)c(Cl)cc3nc21 (configuration not stated)
inactive: activity change, negative = inhibition [10] -6.17% [at 11.4 µM] and 38.3% [at 11.4 µM] | activity change, negative = inhibition [12] -17.8% [at 11.4 µM] and -22.2% [at 11.4 µM] | activity change, negative = inhibition [7] 2.78% [at 11.4 µM] and 6.33% [at 11.4 µM] | activity, negative = inhibition [8] 39.4% [at 11.4 µM] and 70.5% [at 11.4 µM] | Potency [1] | Potency [2] | Potency [3] | Potency [9] | Potency [4] | Potency [5]

CC1=C(C)CC(c2ccccc2)C(C(=O)c2ccccc2O)C1 (configuration not stated)
inactive: activity change, negative = inhibition [10] -27.8% [at 11.4 µM] | activity change, negative = inhibition [12] -21.6% [at 11.4 µM] | activity change, negative = inhibition [7] 6.86% [at 11.4 µM] | activity, negative = inhibition [8] -23.3% [at 11.4 µM] | Potency [1] | Potency [2] | Potency [3] | Potency [9] | Potency [4] | Potency [5]

COC(=O)[C@@H]1CC[C@H](C)[C@@H](c2ccc(C)cc2)N1C(=O)c1ccc(C=NOC[C@@H](O)[C@H]2O[C@@H]3OC(C)(C)O[C@H]3[C@@H]2O)cc1
inactive: Potency [1] | Potency [2] | Potency [4] | Potency [5]
active: Potency [3] 1.2 µM

Cc1cc(C)c(S(=O)(=O)OC[C@H]2C=CC[C@@H](CCC[C@H]3O[C@H](C(=O)OC(C)C)CC[C@@H]3C)O2)c(C)c1
inactive: Potency [1] | Potency [2] | Potency [3] | Potency [4] | Potency [5]

O=C(NN=C1C[C@@H](O)[C@H](O)[C@H]2[C@@H]3C(=O)N(C4CCCCC4)C(=O)[C@@H]3CC[C@@H]12)OCc1ccccc1
inactive: Potency [1] | Potency [2] | Potency [3] | Potency [4] | Potency [5]

COC(=O)C(C(C)=O)C(=O)C(Cc1ccccc1)NC(=O)OCc1ccccc1 (configuration not stated)
inactive: activity change, negative = inhibition [10] 2.74% [at 11.4 µM] | activity change, negative = inhibition [12] -19.6% [at 11.4 µM] | activity, negative = inhibition [8] -11.9% [at 11.4 µM] | Potency [1] | Potency [2] | Potency [3] | Potency [9] | Potency [4] | Potency [5]

CCN1C(=O)[C@@H]2[C@H]3[C@H](O)[C@H](O)CC(=NO[C@H](C)c4cn([C@H](CO)Cc5ccccc5)nn4)[C@@H]3CC[C@H]2C1=O
inactive: Potency [1] | Potency [2] | Potency [3] | Potency [4] | Potency [5]

C[C@@H]1CC[C@H]2C(=O)O[C@H](CN=[N+]=[N-])CN2[C@@H]1c1ccc(Br)cc1
inactive: activation [11] 9.69% | Potency [1] | Potency [2] | Potency [3] | Potency [9] | Potency [4] | Potency [5]
active: Potency [8] 0.398 µM

CC(=O)c1ccc(OCc2ccccc2)c(C)c1O
inactive: activity change, negative = inhibition [12] -20.5% [at 11.4 µM] | Potency [1] | Potency [2] | Potency [3] | Potency [9] | Potency [4] | Potency [5]
active: Potency [8] 0.0501 µM

COC(=O)N1C2=C(c3ccccc3[C@@H]1CC(=O)O)[C@@H]1O[C@@H](C2)c2ccccc21
inactive: Potency [1] | Potency [2] | Potency [3] | Potency [9] | Potency [4] | Potency [5]
